# Screening results from PubChem.
# Pf apPOL inh – Pf-apPOL inhibitors, biochemical, fluorescence. Plasmodium falciparum apicoplast DNA polymerase (apPOL). Recombinant Pf-apPOL, molecular beacon fluorescence, 1.5 h. inhibition, % at 10 µM. 210,000 compounds, 0.25% hits. AID 1794808, 2022
# mHTT CaM bind – mutant huntingtin-calmodulin interaction inhibitors – biochemical, AlphaScreen, primary screen; AlphaScreen His-mHTT/GST-CaM binding, luminescence; inhibition, % at 15 µM; 190,000 compounds, 3.6% hits; AID 1671202, 2021;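 note: 0% = both proteins with DMSO and 100% = one protein alone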
# Starred values were filed as active, the others as inactive; . = no result given. Sampled rows, rich in hits. Any-hit rate of the full collection: about 3.5%. Cut-off read from the data, not from the text of the source: active = inhibition above about 50%; inactive = the rest.
SMILES,Pf apPOL inh,mHTT CaM bind
COc1ccc(CN2COc3cc(C)c(Cl)c(C)c3C2)cc1,-2,2
Cc1nnc(-c2cccn2CC(=O)NCc2ccccc2C)o1,4,-9
O=C(Nc1c2c(nn1-c1ccc(F)cc1)CSC2)c1ccc(Cl)c([N+](=O)[O-])c1,-7,6
O=C1OC(c2cc(F)c(F)cc2Cl)=N/C1=C\C=C\c1ccccc1,2,25
N=C1S/C(=C\c2ccc(-c3cccc(F)c3)o2)C(=O)N1c1nccs1,-9,62*
CCn1c(=O)c(NCc2ccc(F)cc2F)nc2ccncc21,-8,1
CCOC(=O)COc1ccc2c(c1)OC(=Cc1cc(OC)c(OC)cc1OC)C2=O,-2,10
Cc1nc2c(C(=O)N3CCCC(C)C3)cnn2c(C)c1Cc1ccc(Cl)cc1 (stereo unspecified),-4,100*
CC(=O)c1ccc(S(=O)(=O)N2CCC(C(=O)NCc3cscn3)CC2)cc1,-6,-9
CCOc1ccc(C(=O)Nc2c3c(nn2-c2cccc(Cl)c2)CS(=O)(=O)C3)cc1,-2,15
CCn1cc2c3c(cccc31)CN(C(=O)Cc1cccc(F)c1)CC2,-2,66*
N#CC1=C(N)OC2=C(COc3ccc(F)cc32)C1c1ccc(Cl)cc1 (stereo unspecified),-5,.
COc1ccc(N2C(c3cc(OC)cc(OC)c3)=Cc3ccccc3C2CC(C)=O)cc1 (stereo unspecified),-3,-28
Cc1ccc2[nH]c3c(c2c1)CC(NC(=O)Cc1ccccc1C)CC3 (stereo unspecified),3,42
COCCCNC(=O)N1CCC(n2c(C3CCCC3)nc3cccnc32)C1 (stereo unspecified),2,-1
CCn1ccc(C(=O)N2CC3CC(NC(=O)c4cccs4)C2C3)n1 (stereo unspecified),-3,0
COc1ccc(NC(=O)N2CCC(n3c(-c4ccco4)nc4cccnc43)C2)cc1F (stereo unspecified),-2,10
O=S(=O)(c1ccc(-c2csc(=Nc3ccccc3)n2CCCO)cc1)N1CCCCC1,0,51*
CC(=O)Nc1ccc(C(=O)NCc2cccc(F)c2)c(N2CCCCC2)c1,1,65*
O=C(Cc1nnc(-c2cccs2)o1)N1CCc2ccccc2C1,-5,-4
COc1ccc(OC)c(Nc2ncc3c(n2)CCN(CCc2ccccc2)C3)c1,-3,59*
Cc1cccc(N2CCN(C(=O)CN3C(=O)c4ccccc4C3=O)C(C)C2)c1 (stereo unspecified),5,11
COc1ccc(C)cc1NS(=O)(=O)CC(C)C,-4,6
COc1cc(/C=C2/SC(c3ccccc3)=NC2=O)cc(Br)c1O,2,96*
CS(=O)(=O)c1ccccc1-c1nnc(NC(=O)c2ccc([N+](=O)[O-])s2)o1,13,0
SMILES,Pf apPOL inh,mHTT CaM bind
CN(C)CC(O)Cn1c2ccccc2c2ccccc21 (stereo unspecified),-10,1
Cc1ccc(NC(=O)c2cc(S(=O)(=O)NC3CCCCC3)ccc2F)cc1Cl,-8,5
CC(C)(C)c1ccc(O)c(C(C)(C)C)c1O,-7,98*
CC(NC(=O)c1cn2c(n1)CCCC2)c1ccc(F)cc1 (stereo unspecified),-8,10
Clc1ccc(-c2nc(-c3ccncc3)no2)cc1Cl,34,-5
CCCCC(=O)NC(c1ccc(N(C)C)cc1)c1ccc2cccnc2c1O (stereo unspecified),1,100*
OCc1nc2ccccc2n1Cc1ccc(Br)cc1,-1,7
O=C(CSc1ccccc1)N1CCCCC1,-2,2
CC(C)N1C(=O)C(C)(C(=O)NCc2ccccc2)Oc2cccnc21 (stereo unspecified),-3,-5
COc1ccc(CCN2C(=O)CSC2c2ccc(F)cc2)cc1OC (stereo unspecified),15,8
CCCCC(=O)N1CCc2c(c(C(=O)NCc3ccccc3)nn2C)C1,-9,0
CC1=C(C(=O)Nc2cccc(C(F)(F)F)c2)C2(CCCCC2)OC1=O,-1,14
COc1nc(-n2nc(C)cc2C)nc(-n2nc(C)cc2C)n1,64*,-8
c1nc(NCCN2CCOCC2)c2sc3nc(N4CCOCC4)c4c(c3c2n1)CCCC4,0,55*
N#Cc1c(SCC(=O)C23CC4CC(CC(C4)C2)C3)sc2c(O)cc(=O)[nH]c12,.,1
COc1ccccc1CN1CCc2nc(N3CCN(c4ncccn4)CC3)ncc2C1,5,100*
Cc1ccc(C)c(NC(=O)COc2cc(C)nc(N3CCCC(C)C3)n2)c1 (stereo unspecified),1,-3
CC(=O)N1CCN(c2nc3c(s2)CC(C(=O)Nc2cccc(C)c2)CC3)CC1 (stereo unspecified),-5,14
O=C1/C(=C/c2cccnc2)CS/C1=C\c1cccnc1,3,20
Cn1nc(C(=O)NCc2ccccc2)c2c1CCN(C(=O)c1c(F)cccc1F)C2,4,2
O=C(CN1C(=O)/C(=C/c2ccccc2F)Sc2ccccc21)N1CCN(C2CCCCC2)CC1,-22,75*
CCCN1CCN(C(=O)c2cccc(-c3ccc(N4CCN(C)CC4)nc3)c2)CC1,-2,11
Cc1[nH]n(-c2cccc(Cl)c2)c(=O)c1C=C1C=c2ccccc2=NC1=O,7,4
COc1ccc(CNC(=O)[C@@H]2CC=C[C@@H]3CCN(Cc4ccccc4)C(=O)[C@@H]32)cc1,0,5
COc1ccc(C2C=C(c3ccc(I)cc3)Nc3ncnn32)cc1OC (stereo unspecified),5,1
SMILES,Pf apPOL inh,mHTT CaM bind
Cc1cccc(Nc2nccc(C3CCCN(C(=O)C4CCCO4)C3)n2)c1 (stereo unspecified),-3,74*
O=C1Nc2ccc(Br)cc2/C1=C/c1ccc(Cl)cc1,-6,26
Cn1c(N2CCC(C(=O)N3CCN(Cc4ccccc4)CC3)CC2)cc(=O)n(C)c1=O,1,38
COc1ccc(C(=O)N2CCCC(c3ccnc(Nc4cccc(F)c4)n3)C2)cc1 (stereo unspecified),-1,64*
CC(=O)N(C)Cc1ccsc1,-2,-1
COC(=O)c1ccc(OCC2c3cc(OC)c(OC)cc3CCN2C(=O)C2CC2)cc1 (stereo unspecified),-7,30
O=C(Nc1cccc(Cl)c1)N1CCn2cccc2C1Cc1ccccc1 (stereo unspecified),1,92*
COc1cc(/C=C2\C(=O)ON=C2C)cc(Cl)c1OCc1ccc(C)cc1,0,95*
O=S1(=O)N[C@@H](Cc2ccccc2)COc2cccc(N3CCN(Cc4ccccc4F)CC3)c21,-10,89*
COc1ccc(/C=C2/C(=O)N(c3ccccc3)N=C2C)cc1Br,2,20
CC(C)CC1C(=O)N(Cc2cn(CC3CCCCC3)nn2)CCS(=O)(=O)N1Cc1ccc(-c2ccncc2)cc1 (stereo unspecified),-2,65*
CCN1C(=O)C2(SCCN2C(=O)c2cccc(OC)c2)c2cc(F)ccc21 (stereo unspecified),-1,43
CC(C)(CO)NC(=O)Cc1ccc(NS(=O)(=O)C=Cc2ccccc2)cc1,2,-6
O=C(Nc1ccc(Cl)cc1)c1cc(S(=O)(=O)NCc2ccccc2Cl)ccc1F,84*,5
COc1ccc(C2CC(c3ccc(F)cc3)=NN2C(=O)CN2CCOCC2)cc1 (stereo unspecified),-4,64*
COc1ccc(CNC(=O)C2CC(=O)N(CCc3c[nH]c4ccc(Cl)cc34)C2)cc1 (stereo unspecified),0,74*
CC(C)Nc1nc(Cl)nc(Nc2cccc(C(F)(F)F)c2)n1,-4,-7
Cc1cc(C)n2c(SCCc3ccccc3)nnc2n1,-5,3
COc1ccc(CN2CC[C@H]3C=CC[C@@H](C(=O)Nc4ccc(Cl)c(C(F)(F)F)c4)[C@H]3C2=O)cc1OC,-7,56*
CN1CCC2(CC1)N=C(c1ccc(Br)cc1)CC(c1cc(Cl)ccc1O)N2 (stereo unspecified),-9,100*
O=S(=O)(c1cccc2cccnc12)N1CCCN(CCc2ccccc2)CC1,8,.
